Assay outcomes as filed in PubChem.
Vif-APOBEC3F blk = inhibitors of Vif-A3F interaction; HeLa A3F-eYFP + Vif (tagged APOBEC3F with the HIV-1 protein that degrades it), YFP fluorescence increase; Potency, µM (titrated, usually from 46.1 µM), without a hit: top-dose activity, negative = active; actives 0.2% (n = 390,000); AID 602313; note: potency is the fitted concentration of half-maximal effect; % of control where 0% means no effect; nearly all actives have a fitted effect of over 65% in size
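HeLa cells stably expressing A3F-eYFP plus Vif, plated and incubated overnight at 37 deg C, then exposed to compounds overnight at 37 deg C. Blocked degradation read as raised yellow fluorescence (Ex 488/Em 500-530).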
Vif-A3G inh = Vif-A3G binding inhibition | Potency, µM (top dose mostly 46.1 µM), without a hit: top-dose activity, negative = active, hits mostly inhibitors | actives 0.076% (n = 410,000) | AID 602310 | HeLa A3G-eYFP + Vif (tagged APOBEC3G with the HIV-1 protein that degrades it), YFP fluorescence, overnight | Q9HC16; note: potency is the fitted concentration of half-maximal effect; % is set by controls: 0 for no effect and ±100 for the full control effect; nearly all actives have a fitted effect of over 60% in size
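Read-out is eYFP fluorescence (Ex 488/Em 500-530) from Vif-expressing HeLa A3G-eYFP cells; more signal means A3G escaped Vif-mediated degradation. Cells plated overnight, compound pinned in, incubated overnight at 37 deg C.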
TSHR antag = blocks TSH signaling through the human TSH receptor | P16473 | activity change, negative = inhibition, % at 11.5 µM | TSHR-expressing cells, TSH-stimulated cAMP HTRF, 2 h; stronger effect = lower value | actives 0.2% (n = 330,000) | AID 504810;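 active = activity change below a set negative limit, meaning inhibition stronger than a set level, cut at about -70% in these data; inconclusive = activity change between two set negative limits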; note: % is set by controls: 0 for no effect and ±100 for the full control effect
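Inhibition of cAMP made by TSHR-expressing cells under TSH stimulation (4nM final, EC80; 2 h, 37 deg C) is quantified with a one-step lysis HTRF kit, anti-cAMP cryptate versus cAMP-d2.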
PLK1 PBD inh = blocks phosphopeptide binding to human PLK1 polo-box domain. P53350. Plk1 PBD binding of FITC phosphopeptide, fluorescence polarization. Potency, µM, for the others: max response, negative = inhibition, hits mostly inhibitors. actives 2.8% (n = 360,000); note: potency is the fitted concentration of half-maximal effect; series mostly up to about 57 µM; % is set by controls: 0 for no effect and ±100 for the full control effect; nearly all actives have a fitted effect of over 65% in size
Target sequence (P53350 whole entry, looked up, the tested form may be a part): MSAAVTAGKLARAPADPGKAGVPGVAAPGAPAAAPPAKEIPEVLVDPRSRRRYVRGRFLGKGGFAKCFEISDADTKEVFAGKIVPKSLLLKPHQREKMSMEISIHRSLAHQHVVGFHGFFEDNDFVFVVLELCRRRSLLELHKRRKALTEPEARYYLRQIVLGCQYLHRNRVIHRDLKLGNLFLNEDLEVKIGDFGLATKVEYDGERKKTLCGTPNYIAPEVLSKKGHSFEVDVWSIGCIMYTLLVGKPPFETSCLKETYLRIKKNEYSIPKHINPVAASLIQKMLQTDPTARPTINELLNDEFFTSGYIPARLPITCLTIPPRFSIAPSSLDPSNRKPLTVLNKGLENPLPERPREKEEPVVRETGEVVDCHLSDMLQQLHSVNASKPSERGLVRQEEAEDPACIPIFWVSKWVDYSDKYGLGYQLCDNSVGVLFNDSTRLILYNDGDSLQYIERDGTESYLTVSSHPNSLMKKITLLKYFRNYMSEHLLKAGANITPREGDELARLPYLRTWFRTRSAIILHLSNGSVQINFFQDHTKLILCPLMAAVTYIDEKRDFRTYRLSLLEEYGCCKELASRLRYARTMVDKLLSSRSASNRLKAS
VDR inh = inhibitors of human vitamin D receptor; VDR-SRC2-3 peptide fluorescence polarization, 2 h; Potency, µM, inactives show max response, negative = inhibition, hits mostly inhibitors; actives 0.93% (n = 400,000); AID 504847; note: potency is the fitted concentration of half-maximal effect; % is set by controls: 0 for no effect and ±100 for the full control effect
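Measured by FP: displacement of SRC2-3 coactivator peptide from VDR by library compounds, following a two-hour ambient incubation.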
VDR confirm = inhibits human vitamin D receptor, primary hit validation. shares compounds with VDR inh. VDR-coactivator inhibition assay, qHTS confirmation. Potency, µM, most hits filed as inhibitors. actives 89% (n = 840); note: potency is the fitted concentration of half-maximal effect
VDR FP fluor = confirmation of human VDR-coactivator binding inhibitors, fluorescein label | shares compounds with VDR inh | VDR-coactivator binding, fluorescein fluorescence polarization | Potency, µM (titrated, usually from 57.1 µM), without a hit: at the highest dose activity change, negative = inhibition, usual class: inhibitors | actives 48% (n = 840) | AID 602200; note: potency is the fitted concentration of half-maximal effect
VDR bla = VDR (human) inhibition, cell-based beta-lactamase validation | shares compounds with VDR inh | VDR beta-lactamase reporter cells, FRET ratio; cells co-treated with VDR agonist LG190178 | Potency, µM (series often up to 46.1 µM), inactives show at the highest dose activity change, negative = inhibition, usual class: inhibitors | actives 23% (n = 840) | AID 602202; note: potency is the fitted concentration of half-maximal effect; % is set by controls: 0 for no effect and ±100 for the full control effect
VDR cytotox = cytotoxic in counter-screen for VDR inhibitors. shares compounds with VDR inh. AID 602204. cytotoxicity counter-screen, cell viability, qHTS. actives 18% (n = 840). Potency, µM (highest dose often 48.3 µM), for the others: at the highest dose activity change, negative = cytotoxicity, hits mostly cytotoxic;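 note: potency is the fitted concentration of half-maximal effect; plate controls were DMSO for no effect and high-concentration cycloheximide for full effect; nearly all actives have a fitted effect of over 75% in size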
Numbers without * were called inactive; ? = inconclusive; . = no result shown. The list is not random: actives were taken first. Their share in the collection is about 3.1%. Unless noted, calls come from the whole dose curve; as a rule, active = well fitted curve in the direction sought with a large enough effect; inconclusive = small, poorly fitted or top-dose-only effect, or another doubt; inactive = no such curve, though single readings can be large; an effect the other way counts as inactive or inconclusive.

SMILES	Vif-APOBEC3F blk	Vif-A3G inh	TSHR antag	PLK1 PBD inh	VDR inh	VDR confirm	VDR FP fluor	VDR bla	VDR cytotox
O=C(C[n+]1ccccc1Cl)c1ccccc1	.	-2%	.	.	.	.	.	.	.
COC(=O)C1Sc2[nH]c(=O)sc2C2c3ccccc3OC(=O)C12 (stereo not given)	-6%	-4%	0	-15%	-1%	.	.	.	.
CCN(CC)c1ccc(C=Nc2ccc(N(C)C)cc2)c(O)c1	?	-7%	-14	67%	?	4*	303%	-28%	-9%
Cc1ccc(-n2cccc2/C=C2/C(=N)N3C(=NC2=O)SN=C3S(C)(=O)=O)cc1	-21%	-2%	-15	?	-29%	.	.	.	.
COc1ccccc1N1CCN(C(=O)c2cc(S(=O)(=O)N3CCC(C)CC3)cn2C)CC1	-7%	-3%	.	.	16%	.	.	.	.
CC(=O)Nc1cccc(C(=O)/C=C/c2ccc(Br)cc2)c1	-1%	-29%	3	-27%	25µM*	7.1*	8.9µM*	?	-19%
O=Cc1cccc(C=O)c1	.	1%	.	.	.	.	.	.	.
N#Cc1ccccc1NC(=O)COC(=O)c1cccs1	7%	0%	11	-3%	-4%	.	.	.	.
CC(=O)N(C1=C(Cl)C(=O)c2ccccc2C1=O)C1CCCCC1	?	?	-82*	3.8µM*	14µM*	12*	14µM*	5.8µM*	?
O=[N+]([O-])c1ccc(N2CCCCCC2)c([N+](=O)[O-])c1	.	-8%	-1	-12%	-19%	.	.	.	.
O=C(O)CCC(=O)NNC(=O)c1ccc(-c2ccccc2)cc1	-36%	1%	1	3%	12%	.	.	.	.
CC1=NOC(=O)/C1=C\c1ccc(-c2ccc(Br)cc2)o1	-1%	?	29	0.6µM*	?	3.2*	?	1%	-18%
Nc1ccc(-n2nnnc2CN2CCOCC2)cc1	-9%	-2%	-4	-11%	19%	.	.	.	.
O=C(Nc1cc(Cl)cc2c1[nH]c1cnccc12)c1cccnc1	.	.	.	.	7%	.	.	.	.
CCOC(=O)c1c[nH]c2cc(OCC(C)C)c(OCC(C)C)cc2c1=O	.	.	.	.	3%	.	.	.	.
Cc1ccc(C(=O)/C=C/C(=O)O)cc1	0%	?	4	?	14µM*	7.5*	10µM*	20%	?
Cc1ccc(SC2=NS(=O)(=O)c3ccccc32)c(C)c1	.	-3%	.	.	35µM*	7.1*	8.9µM*	?	21µM*
CN(C(=O)COC(=O)C1c2ccccc2Oc2ccccc21)C1CCS(=O)(=O)C1 (stereo not given)	8%	-1%	-2	-10%	2%	.	.	.	.
Cc1ccc(C(=O)N2CCN(c3ccc(C(F)(F)F)cn3)CC2)cc1	.	2%	-3	1%	-2%	.	.	.	.
CC[C@H](C)[C@H](NC(=O)CNC(=O)[C@H](C)NC(=O)[C@H](C)N)C(=O)NCC(=O)N[C@H](C(=O)N[C@@H](CC(C)C)C(=O)N[C@H](C(=O)N[C@H](C(=O)O)C(C)C)[C@@H](C)O)[C@@H](C)CC	.	.	.	.	-1%	.	.	.	.
COc1ccc(S(=O)(=O)NCCCC(=O)Nc2ccc(Sc3ccc(N)cc3)cc2)cc1	.	.	.	.	3%	.	.	.	.
CCOC(=O)/C(=C\c1ccc(OC(F)F)cc1)C1=Nn2c(nnc2-c2ccc(Cl)cc2)SC1	-12%	-20%	-24	?	16µM*	6*	?	16µM*	13µM*
O=C(C[n+]1ccccc1Br)c1ccc(Cl)cc1	.	3%	.	.	.	.	.	.	.
CCCc1nc2nc(C)c(NS(=O)(=O)c3ccc(C(C)(C)C)cc3)c(=O)n2[nH]1	-2%	-1%	10	-6%	-14%	.	.	.	.
Cn1c(N)c(C(=O)Nc2ccc(-c3ccccc3)cc2)sc1=S	2%	0%	-33	15µM*	?	18*	22µM*	?	?
SMILES	Vif-APOBEC3F blk	Vif-A3G inh	TSHR antag	PLK1 PBD inh	VDR inh	VDR confirm	VDR FP fluor	VDR bla	VDR cytotox
O=C(COc1ccccc1C(=O)Nc1ccccc1F)Nc1ccc(Br)cc1	.	1%	.	.	.	.	.	.	.
CCOc1ccccc1NC(=O)c1sc2nc3n(c(=O)c2c1C)CCCCC3	-4%	5%	.	.	-1%	.	.	.	.
C/C(=N\Nc1nccnc1Cl)c1ccc(O)cc1	2%	-1%	9	1%	22%	.	.	.	.
CCCOc1ccc(/C=C2/C(=O)ON=C2C)cc1Cl	?	-15%	30	1.1µM*	18µM*	7.5*	?	-12%	-37%
CCOc1ccc(Cl)cc1/C=C1/C(=O)ON=C1C	-5%	-4%	7	?	?	8.9*	3.5µM*	-5%	9%
Nc1cccc2c1C(=O)N(C(=O)/C=C/c1cccc(Br)c1)C2=O	?	0%	1	?	40µM*	9.5*	4.5µM*	-20%	15%
COc1cc(/C=C2/C(=O)ON=C2C)cc(Cl)c1O	?	-19%	7	15%	89µM*	27*	222%	21%	4%
O=C1c2ccccc2CC[C@H]1CNCCc1ccc(O)cc1	.	.	.	.	3.5µM*	?	?	-5%	17%
N#Cc1ccc(/C=C/C(=O)c2cccnc2)cc1	8%	?	-13	?	11µM*	8.4*	?	?	?
O=C(/C(=C/c1ccncc1)n1ccnc1)c1ccc(Cl)cc1Cl	-4%	-1%	0	27µM*	79µM*	13*	13µM*	-20%	-7%
CNc1c(Cl)cc(/C=C2\C=Cc3ccccc32)cc1Cl	.	-5%	.	.	.	.	.	.	.
CC(C)(C)n1ncc2c(=O)n(Cc3ccc(Cl)c(F)c3)cnc21	.	1%	.	.	.	.	.	.	.
COc1ccc(/C=C2/C(=O)N(c3c(F)c(F)c(F)c(F)c3F)N=C2C)cc1	0%	-1%	16	6.7µM*	50µM*	?	18µM*	15%	22%
